Assay results reported in PubChem BioAssay AID2073 (Sanford-Burnham Center for Chemical Genomics, 2009).
Among all 290,000 compounds or so, about 570 (0.2%) were called active. Roughly 1% stayed inconclusive and do not appear here. No stated cut-off is given here; in the data, active means inhibition mostly above about 51% (no sharp cut-off); inconclusive means no clear call, values can overlap the other calls; inactive means mostly below about 53%. The list comes from a sample in which actives are over-represented; it also holds similar structures and randomly drawn compounds.

Target: Voltage-dependent N-type calcium channel subunit alpha-1B (Homo sapiens) (UniProt Q00975)
Sequence (Q00975 whole entry, looked up): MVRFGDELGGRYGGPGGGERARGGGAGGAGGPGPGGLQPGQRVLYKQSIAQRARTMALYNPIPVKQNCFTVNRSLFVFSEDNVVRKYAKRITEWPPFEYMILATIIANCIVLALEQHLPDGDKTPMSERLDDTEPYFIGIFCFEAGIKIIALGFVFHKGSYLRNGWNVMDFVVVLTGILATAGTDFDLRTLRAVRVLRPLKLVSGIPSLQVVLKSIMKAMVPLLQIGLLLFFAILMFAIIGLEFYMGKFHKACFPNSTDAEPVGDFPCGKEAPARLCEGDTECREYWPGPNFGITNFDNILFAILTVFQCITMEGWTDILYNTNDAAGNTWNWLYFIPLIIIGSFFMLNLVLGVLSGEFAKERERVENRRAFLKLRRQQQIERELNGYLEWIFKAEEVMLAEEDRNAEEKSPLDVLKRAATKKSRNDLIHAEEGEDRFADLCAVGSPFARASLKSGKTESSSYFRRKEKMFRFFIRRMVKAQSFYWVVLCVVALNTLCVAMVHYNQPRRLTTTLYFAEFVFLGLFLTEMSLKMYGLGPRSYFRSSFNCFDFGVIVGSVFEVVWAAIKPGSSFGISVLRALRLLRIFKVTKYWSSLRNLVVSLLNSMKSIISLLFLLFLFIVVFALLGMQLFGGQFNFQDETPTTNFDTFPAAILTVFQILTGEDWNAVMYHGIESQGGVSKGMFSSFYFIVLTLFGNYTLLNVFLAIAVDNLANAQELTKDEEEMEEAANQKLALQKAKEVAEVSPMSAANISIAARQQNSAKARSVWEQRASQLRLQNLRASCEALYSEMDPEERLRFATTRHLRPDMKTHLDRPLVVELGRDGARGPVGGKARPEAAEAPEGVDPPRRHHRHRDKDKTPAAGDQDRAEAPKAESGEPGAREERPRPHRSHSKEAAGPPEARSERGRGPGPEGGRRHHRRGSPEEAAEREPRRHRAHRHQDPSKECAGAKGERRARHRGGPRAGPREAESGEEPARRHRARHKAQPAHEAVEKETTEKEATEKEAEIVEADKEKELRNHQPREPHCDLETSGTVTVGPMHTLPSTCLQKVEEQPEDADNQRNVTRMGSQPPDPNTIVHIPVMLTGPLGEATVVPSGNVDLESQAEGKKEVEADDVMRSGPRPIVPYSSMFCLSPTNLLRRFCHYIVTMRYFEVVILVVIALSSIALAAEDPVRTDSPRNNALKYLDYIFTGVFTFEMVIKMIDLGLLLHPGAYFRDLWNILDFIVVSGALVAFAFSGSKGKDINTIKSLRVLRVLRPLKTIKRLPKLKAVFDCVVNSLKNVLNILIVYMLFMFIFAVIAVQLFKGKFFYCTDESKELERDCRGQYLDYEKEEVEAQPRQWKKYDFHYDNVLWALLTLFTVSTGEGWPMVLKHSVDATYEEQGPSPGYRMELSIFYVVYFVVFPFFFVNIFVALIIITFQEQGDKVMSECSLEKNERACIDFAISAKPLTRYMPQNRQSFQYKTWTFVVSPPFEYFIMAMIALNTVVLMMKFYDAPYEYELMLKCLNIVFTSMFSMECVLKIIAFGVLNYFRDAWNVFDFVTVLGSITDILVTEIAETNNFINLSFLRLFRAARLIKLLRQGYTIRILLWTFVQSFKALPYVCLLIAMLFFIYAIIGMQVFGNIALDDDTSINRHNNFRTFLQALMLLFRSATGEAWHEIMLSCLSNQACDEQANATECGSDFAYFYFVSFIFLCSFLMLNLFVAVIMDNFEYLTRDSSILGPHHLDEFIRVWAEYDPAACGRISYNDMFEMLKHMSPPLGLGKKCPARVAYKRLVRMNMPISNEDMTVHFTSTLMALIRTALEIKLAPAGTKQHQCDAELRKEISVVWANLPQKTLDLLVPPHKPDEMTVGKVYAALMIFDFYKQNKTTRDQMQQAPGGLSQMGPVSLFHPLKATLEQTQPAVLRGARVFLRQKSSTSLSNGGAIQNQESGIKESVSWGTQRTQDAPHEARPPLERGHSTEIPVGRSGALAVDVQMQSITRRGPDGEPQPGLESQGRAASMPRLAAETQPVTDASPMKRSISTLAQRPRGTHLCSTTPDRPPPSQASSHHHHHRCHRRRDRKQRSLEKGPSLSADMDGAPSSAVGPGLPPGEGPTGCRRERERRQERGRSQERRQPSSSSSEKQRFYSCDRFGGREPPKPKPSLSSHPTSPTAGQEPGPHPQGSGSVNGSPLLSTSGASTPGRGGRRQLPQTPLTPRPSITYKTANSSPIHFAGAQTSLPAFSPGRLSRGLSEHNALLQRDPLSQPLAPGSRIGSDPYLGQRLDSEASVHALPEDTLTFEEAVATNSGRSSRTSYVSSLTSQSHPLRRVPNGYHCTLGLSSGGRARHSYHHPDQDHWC
Assay: disruptors of CaV2.2 binding to Mint1 – biochemical, HTRF (AID 2073)
Conditions: HTRF protein-protein interaction, Mint1-CaV2.2, at 20 µM, stronger effect = higher value
[1] = measured here: average of repeat tests

Compound	inhibition	inhibition [1]
O=C(NCc1ccc(Cl)cc1)c1nccnc1CO	11.8% (inactive)	
CCn1c(SCC(=O)N2CCC(C)CC2)nc2c1c(=O)n(C)c(=O)n2C	2.5% (inactive)	
Cc1cc(C)cc(C(N)=Nc2cccc(C#N)c2)c1	4.9% (inactive)	
CC(/C=N/NC(=O)c1cc(-c2ccc3ccccc3c2)n[nH]1)=C\c1ccco1	73.3% (active)	
O=C(/C=C/c1ccc2c(c1)OCO2)Nc1nc(-c2ccccc2)cs1	26% (inactive)	
COC(c1ccccc1)c1nnc(CCC(=O)NCc2cccc(-n3cccn3)c2)o1 (configuration not stated)	10.4% (inactive)	
N=C1C(c2nc3ccccc3s2)=C(O)CN1NC(=O)c1c[nH]c2ccccc12	53.4% (active)	
COCCCN=C1NN=C(c2cc(C)n(Cc3ccco3)c2C)CS1	24.8% (inactive)	
COc1cc(Cl)c(C)cc1NC(=O)c1ccc2c(SCC(=O)O)c3c(nc2c1)CCCC3	53.2% (active)	
C=C(C)Cn1c(C2CC(=O)N(Cc3ccccc3)C2)nc2ccccc21 (configuration not stated)	-9.9% (inactive)	
O=C(/C=C\c1ccco1)Nc1nc(-c2ccccc2)cs1	0% (inactive)	
NNC(=O)c1oc2nc(-c3ccco3)cc(-c3ccco3)c2c1N	59.1% (active)	
Cc1cc2nc3c(=O)n(Cc4ccccc4)c(=O)[nH]c3nc2cc1N	55.1% (active)	
Cc1ccc(Nc2nc(-c3ccc(C)cc3)c(CC(=O)O)s2)cc1	14.4% (inactive)	
COc1cc(C2Nc3cccc4cccc(c34)N2)ccc1OC(C)=O	74.4% (inactive)	-13.1%
CC(=O)c1cccc(NC(=O)NNC(=O)c2ccc(-c3ccccc3)cc2)c1	22.1% (inactive)	
COc1ccc(N2C(=O)N(Cc3ccccc3F)c3ccccc3S2(=O)=O)cc1	-1.5% (inactive)	
COC(=O)c1ccccc1NC(=O)CN1CCC(NC(=O)c2ccc(C)cc2)CC1	-3.1% (inactive)	
CCOC(=O)C1CCN(C(=O)Nc2ccc3nccnc3c2)CC1	24.5% (inactive)	
CCOC(=O)C1CCN(C(=O)Nc2ccc3nc(C)c(C)nc3c2)CC1	36% (inactive)	
CNC(=O)c1c(O)c2cccc3c2n(c1=O)CCC3	22.2% (inactive)	
Fc1ccc(C2=Nc3cccc4cccc(c34)N2)cc1	-8.3% (inactive)	
Cc1ccc2c(CN3CCN(Cc4ccccc4)CC3)cc(=O)oc2c1C	6.6% (inactive)	
O=C1NC(=O)/C(=C\c2ccc(N3CCOCC3)o2)N1	71.7% (active)	

Compound	inhibition	inhibition [1]
CCc1nnc(NC(=O)C2CC(=O)N(c3ccc4c(c3)OCCO4)C2)s1 (configuration not stated)	3% (inactive)	
CCOC(=O)c1cnn(-c2cc(C)cc(C)c2)c1N	3.5% (inactive)	
CCOC(=O)N1CCN(c2ccccc2OC)CC1	-13.4% (inactive)	
O=C(N/N=C/c1sc(N2CCOCC2)nc1-c1ccccc1)c1cccc(S(=O)(=O)N2CCCC2)c1	51.1% (active)	
Cc1ccc(C2=CSC3=NNC4(CCCCC4)NN23)cc1	8.9% (inactive)	
Nc1ccc(-c2nc3ccc([N+](=O)[O-])cc3[nH]2)cc1	13.5% (inactive)	
COc1cc(C2Nc3cccc4cccc(c34)N2)cc(OC)c1OC(C)=O	77.3% (active)	
CC1=NN(c2ccc(C)cc2)C(=O)/C1=C/c1ccc(-c2cc([N+](=O)[O-])ccc2O)o1	44.4% (inactive)	
O=C(N/N=C/c1ccoc1)c1cc(O)cc(O)c1	18.3% (inactive)	
O=C(O)CCCCCCCC(=O)O	0.9% (inactive)	
CNC(=S)N(CCc1cccc(C)c1)Cc1cc2cc(OC)c(OC)cc2[nH]c1=O	46.2% (inactive)	
CC(C(=O)O)N1C(=O)/C(=C/C=C/c2ccco2)SC1=S (configuration not stated)	77.7% (active)	
C=CCn1c(SCC(=O)NCC2CCCO2)nc2scc(-c3ccco3)c2c1=O (configuration not stated)	33% (inactive)	
Fc1ccc(Nc2nc3ccccc3s2)cc1	3.5% (inactive)	
Cc1nc2ccc(NC(=O)N(C(C)C)C(C)C)cc2s1	10.4% (inactive)	
CCC(C)(C)n1nnnc1C(c1cc2ccc(OC)cc2[nH]c1=O)N1CCc2ccccc21 (configuration not stated)	19.3% (inactive)	
OCC1(CCCc2ccccc2)CCN(Cc2ccc(F)cc2)CC1	-2.6% (inactive)	
O=c1c2c(nc3nc(NCc4cccc5ccccc45)[nH]n13)CCC2	4.9% (inactive)	
O=C(NNc1nc(-c2ccccc2)cs1)c1ccc(F)cc1	60% (inactive)	-6.1%
COCCNC(=O)c1cccc(Nc2nc(-c3ccccc3)c3cc(Cl)ccc3n2)c1	54.5% (active)	
COc1cc(C2CC(=O)N3CN(Cc4ccco4)CSC3=C2C#N)ccc1OCc1ccccc1 (configuration not stated)	84.8% (active)	
CCC(C(=O)N1CCOCC1)n1nc(C)c2sc3ccccc3c2c1=O (configuration not stated)	12.1% (inactive)	
CCOC(=O)c1c(-n2cnnn2)sc(C)c1C	-6.3% (inactive)	
O=C(CC1(O)C(=O)N(C/C=C/c2ccccc2)c2ccccc21)c1ccccn1 (configuration not stated)	0% (inactive)	

Compound	inhibition	inhibition [1]
CCn1c(SCC(=O)NC2CCCCC2)nnc1C(C)NC(=O)c1ccccc1F (configuration not stated)	8.6% (inactive)	
CCOc1ccccc1C(=O)NC(C(=O)Nc1cccnc1)C(C)C (configuration not stated)	3.3% (inactive)	
Cc1ccc(NC(=O)c2cc(-c3ccc(C)c(C)c3O)n[nH]2)cc1C	12.1% (inactive)	
O=C(O)C1Nc2c(C(F)(F)F)ccc(Cl)c2C2C=CCC12 (configuration not stated)	7.3% (inactive)	
CC1(C)OC(=O)C(=CNc2ccccc2)C(=O)O1	-0.4% (inactive)	
Cn1c(=S)[nH]c(=O)c2ncc(=O)[nH]c21	-1.9% (inactive)	
Cc1ccc(CNC(=O)c2ccc(S(=O)(=O)Nc3c(C)n(C)n(-c4ccccc4)c3=O)cc2)cc1	0.9% (inactive)	
O=C(NNC(=S)NC(=O)c1ccccc1)c1ccc([N+](=O)[O-])cc1	-13% (inactive)	
Cc1ccccc1NC(=O)c1c(C)[nH]c(=S)c(C#N)c1-c1ccco1	50.9% (active)	
CC(=O)Oc1cc(O)c2c(c1)OC(c1ccc(OC(C)=O)c(OC(C)=O)c1)C(OC(C)=O)C2=O (configuration not stated)	8.9% (inactive)	
O=C(/C(=N/N=C/c1ccc(O)c(O)c1O)c1ccccc1)c1ccccc1	66.2% (active)	
CC(C)c1csc(CN2CCN(Cc3ccccc3)C(CCO)C2)n1 (configuration not stated)	11.5% (inactive)	
CCc1ccccc1N1CSC2=C(C#N)C(c3ccccc3F)CC(=O)N2C1 (configuration not stated)	84.5% (active)	
NC(=O)c1ccc2nc(-c3ccccc3)c(-c3ccccc3)nc2c1	4.7% (inactive)	
N#Cc1c(N2CCCCC2)nc(N2CCCCC2)c2c1CCN(Cc1ccccc1)C2	16.2% (inactive)	
COc1ccc(Br)cc1C1CC(=O)N2CN(C)CSC2=C1C#N (configuration not stated)	87.7% (inactive)	25.1%
O=C1CNC(=O)/C1=C/c1ccccc1	7.3% (inactive)	
CC(=O)Nc1ccc(C(=O)/C=C/c2ccco2)cc1	30.9% (inactive)	
Cc1nnc(NC(=O)Nc2cccc(Cl)c2)s1	-1.9% (inactive)	
O=S(=O)(c1ccc(Cl)cc1)N1CCCCCC1	13.9% (inactive)	
CCN1CCN(CCCNC(=O)Cn2nc(C)n3nc(-c4ccccc4)cc3c2=O)CC1	12.1% (inactive)	
CCOC(=O)N1CCN(C(=O)CSc2nc3c(cnn3-c3ccc(C)cc3)c(=O)[nH]2)CC1	7.8% (inactive)	
CCN1C(=O)/C(=C/C=C2/Sc3ccc4ccccc4c3N2CCO)SC1=S	74.6% (active)	
COc1ccc(Br)cc1/C=c1\sc2nc(-c3ccco3)nn2c1=O	66.4% (active)	

Compound	inhibition	inhibition [1]
CCOC(=O)c1ccc(N=NN(C)C)cc1	-7% (inactive)	
Clc1ccccc1-c1nnc2sc(-c3ccc(Br)o3)nn12	-3.6% (inactive)	
O=C1CCC/C(=N/NC(=O)c2sc3ccccc3c2Cl)C1	8.3% (inactive)	
O=C1c2ccccc2C(=O)N1c1cccc(-c2nc3ccccc3o2)c1	19.2% (inactive)	
COc1ccc(CNC(=O)COc2cc(=O)n(C)c3ccccc23)cc1	13.2% (inactive)	
O=C(Nc1ccccc1)c1ccc2nc(-c3ccco3)c(-c3ccco3)nc2c1	57.1% (inactive)	-4.3%
COc1ccc(OC)c(C2CC(=O)N3CN(c4cccc(Cl)c4)CSC3=C2C#N)c1 (configuration not stated)	37.5% (inactive)	
COc1ccccc1CNC(=O)c1ccc(Br)o1	-2% (inactive)	
COc1ccc(C(=O)Nc2ccc(CN3CCOCC3)cc2)cc1Br	3% (inactive)	
COc1ccc(CCN(C(=S)Nc2ccccc2)C2CC(=O)N(c3ccccc3)C2=O)cc1 (configuration not stated)	6.3% (inactive)	
COC(=O)c1sccc1NC(=O)c1ccc(C)o1	19.2% (inactive)	
CS(=O)(=O)NCCSCc1c(Cl)cccc1Cl	28.1% (inactive)	
Cc1ccc(-c2c(C(=O)Nc3ccccc3C)c(C)[nH]c(=S)c2C#N)o1	33.2% (inactive)	
Cc1ccc(Cl)cc1N1CCN(C(=O)Cn2ncn3cccc3c2=O)CC1	-1.5% (inactive)	
CC1=CC(C)(C)N(C)C(=O)N1c1ccc(Cl)cc1	-2.6% (inactive)	
COc1ccccc1CC(=O)Nc1cc(OC)c(NC(=O)c2ccccc2)cc1OC	-5.3% (inactive)	
Nc1cc([N+](=O)[O-])ccc1O	2.9% (inactive)	
CC(NCC(O)c1ccc([N+](=O)[O-])cc1)C12CC3CC(CC(C3)C1)C2 (configuration not stated)	0.6% (inactive)	
COc1ccccc1CNC(=O)/C=C/c1ccc(Br)o1	79.5% (active)	
O=C(CSc1nnc(SCc2ccccc2)s1)N/N=C/C=C/c1ccco1	50.1% (active)	
Cc1ccc(NC(=S)Nc2cccc3cnccc23)cc1	21.8% (inactive)	
